# Test results from publication PMC11006913.
# Assays:
# Assay in all cases: PBM; 200 nM protein, PBS
# Details in all cases: dsDNA, one strand shown
# [1] = biological target: HESX1 (Homo sapiens, UniProt Q9UBX0 95-180, R165K)
# [2] = biological target: SHOX (Homo sapiens, UniProt O15266 103-189)
# [3] = biological target: HESX1 (Homo sapiens, UniProt Q9UBX0 95-180)
# [4] = biological target: SHOX (Homo sapiens, UniProt O15266 103-189, R173C)
# [5] = biological target: HESX1 (Homo sapiens, UniProt Q9UBX0 95-180, R109Q)
# [6] = biological target: HESX1 (Homo sapiens, UniProt Q9UBX0 95-180, P111T)
# [7] = biological target: HESX1 (Homo sapiens, UniProt Q9UBX0 95-180, F115L)
# [8] = biological target: ALX4 (Homo sapiens, UniProt Q9H161 200-286, Q225E)
# [9] = biological target: ALX1 (Homo sapiens, UniProt Q15699 118-204, L144V)
# [10] = biological target: ALX3 (Homo sapiens, UniProt O95076 139-225, N203Q)
# [11] = biological target: ALX1 (Homo sapiens, UniProt Q15699 118-204, L144R)
# [12] = biological target: ALX3 (Homo sapiens, UniProt O95076 139-225)
# [13] = biological target: PROP1 (Homo sapiens, UniProt O75360 56-141)
# [14] = biological target: PROP1 (Homo sapiens, UniProt O75360 56-141, R99H)
# [15] = biological target: ALX3 (Homo sapiens, UniProt O95076 139-225, L168Q)
# [16] = biological target: ALX3 (Homo sapiens, UniProt O95076 139-225, L168V)
# [17] = biological target: PROP1 (Homo sapiens, UniProt O75360 56-141, F88S)
# [18] = biological target: ALX1 (Homo sapiens, UniProt Q15699 118-204)
# [19] = biological target: ALX3 (Homo sapiens, UniProt O95076 139-225, N203S)
# [20] = biological target: MSX2 (Homo sapiens, UniProt P35548 130-214, R199I)
# MSX2, sequence (P35548 130-214 R199I): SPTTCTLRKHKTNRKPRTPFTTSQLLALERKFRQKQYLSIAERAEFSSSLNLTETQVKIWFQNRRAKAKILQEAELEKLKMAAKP
# ALX3 (Homo sapiens, UniProt O95076 139-225, L168Q), sequence (O95076 139-225 L168Q): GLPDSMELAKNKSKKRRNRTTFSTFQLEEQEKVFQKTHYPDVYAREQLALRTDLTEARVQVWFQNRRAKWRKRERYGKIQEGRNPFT
# HESX1 (Homo sapiens, UniProt Q9UBX0 95-180, P111T), sequence (Q9UBX0 95-180 P111T): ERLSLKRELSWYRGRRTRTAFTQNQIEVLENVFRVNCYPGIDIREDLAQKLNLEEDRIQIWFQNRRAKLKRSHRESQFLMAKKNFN
# HESX1 (Homo sapiens, UniProt Q9UBX0 95-180, F115L), sequence (Q9UBX0 95-180 F115L): as the sequence (Q9UBX0 95-180 P111T) above, with T17P, F21L counted along it
# ALX1 (Homo sapiens, UniProt Q15699 118-204), sequence (Q15699 118-204): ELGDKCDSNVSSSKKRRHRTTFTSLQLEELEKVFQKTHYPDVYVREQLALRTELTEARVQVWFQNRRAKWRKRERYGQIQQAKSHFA
# HESX1 (Homo sapiens, UniProt Q9UBX0 95-180), sequence (Q9UBX0 95-180): as the sequence (Q9UBX0 95-180 P111T) above, with T17P counted along it
# ALX1 (Homo sapiens, UniProt Q15699 118-204, L144R), sequence (Q15699 118-204 L144R): as the sequence (Q15699 118-204) above, with L27R counted along it
# ALX3 (Homo sapiens, UniProt O95076 139-225), sequence (O95076 139-225): as the sequence (O95076 139-225 L168Q) above, with Q30L counted along it
# ALX1 (Homo sapiens, UniProt Q15699 118-204, L144V), sequence (Q15699 118-204 L144V): as the sequence (Q15699 118-204) above, with L27V counted along it
# HESX1 (Homo sapiens, UniProt Q9UBX0 95-180, R165K), sequence (Q9UBX0 95-180 R165K): as the sequence (Q9UBX0 95-180 P111T) above, with T17P, R71K counted along it
# PROP1 (Homo sapiens, UniProt O75360 56-141, F88S), sequence (O75360 56-141 F88S): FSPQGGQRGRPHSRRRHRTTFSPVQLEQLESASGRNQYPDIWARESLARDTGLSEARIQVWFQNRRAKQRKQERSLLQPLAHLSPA
# ALX4, sequence (Q9H161 200-286 Q225E): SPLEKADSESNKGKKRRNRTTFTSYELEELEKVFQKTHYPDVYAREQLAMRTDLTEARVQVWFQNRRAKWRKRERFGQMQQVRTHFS
# SHOX (Homo sapiens, UniProt O15266 103-189), sequence (O15266 103-189): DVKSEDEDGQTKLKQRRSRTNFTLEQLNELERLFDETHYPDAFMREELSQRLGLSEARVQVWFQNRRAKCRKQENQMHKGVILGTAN
# ALX3 (Homo sapiens, UniProt O95076 139-225, N203Q), sequence (O95076 139-225 N203Q): as the sequence (O95076 139-225 L168Q) above, with Q30L, N65Q counted along it
# PROP1 (Homo sapiens, UniProt O75360 56-141), sequence (O75360 56-141): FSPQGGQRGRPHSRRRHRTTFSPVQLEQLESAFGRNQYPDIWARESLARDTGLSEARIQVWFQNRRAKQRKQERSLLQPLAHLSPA
# PROP1 (Homo sapiens, UniProt O75360 56-141, R99H), sequence (O75360 56-141 R99H): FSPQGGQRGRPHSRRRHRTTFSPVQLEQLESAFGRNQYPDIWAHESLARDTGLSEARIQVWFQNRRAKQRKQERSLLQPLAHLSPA
# HESX1 (Homo sapiens, UniProt Q9UBX0 95-180, R109Q), sequence (Q9UBX0 95-180 R109Q): as the sequence (Q9UBX0 95-180 P111T) above, with R15Q, T17P counted along it
# ALX3 (Homo sapiens, UniProt O95076 139-225, N203S), sequence (O95076 139-225 N203S): as the sequence (O95076 139-225 L168Q) above, with Q30L, N65S counted along it
# ALX3 (Homo sapiens, UniProt O95076 139-225, L168V), sequence (O95076 139-225 L168V): as the sequence (O95076 139-225 L168Q) above, with Q30V counted along it
# SHOX (Homo sapiens, UniProt O15266 103-189, R173C), sequence (O15266 103-189 R173C): as the sequence (O15266 103-189) above, with R71C counted along it
Sequence,binding signal [1],binding signal [2],binding signal [3],binding signal [4],binding signal [5],binding signal [6],binding signal [7],binding signal [8],binding signal [9],binding signal [10],binding signal [11],binding signal [12],binding signal [13],binding signal [14],binding signal [15],binding signal [16],binding signal [17],binding signal [18],binding signal [19],binding signal [20]
CCTTCGAG,"6.45 upbm affinity estimate (log intensity, higher = more binding, comparable within an allelic series)","7.09 upbm affinity estimate (log intensity, higher = more binding, comparable within an allelic series)","6.39 upbm affinity estimate (log intensity, higher = more binding, comparable within an allelic series)","7.23 upbm affinity estimate (log intensity, higher = more binding, comparable within an allelic series)","6.55 upbm affinity estimate (log intensity, higher = more binding, comparable within an allelic series)","6.56 upbm affinity estimate (log intensity, higher = more binding, comparable within an allelic series)","6.63 upbm affinity estimate (log intensity, higher = more binding, comparable within an allelic series)",,,,,,,,,,,,,
AATTAGAT,"11.3 upbm affinity estimate (log intensity, higher = more binding, comparable within an allelic series)","11.6 upbm affinity estimate (log intensity, higher = more binding, comparable within an allelic series)","11.4 upbm affinity estimate (log intensity, higher = more binding, comparable within an allelic series)","9.16 upbm affinity estimate (log intensity, higher = more binding, comparable within an allelic series)","8.52 upbm affinity estimate (log intensity, higher = more binding, comparable within an allelic series)","10.1 upbm affinity estimate (log intensity, higher = more binding, comparable within an allelic series)","7.63 upbm affinity estimate (log intensity, higher = more binding, comparable within an allelic series)","12.6 upbm affinity estimate (log intensity, higher = more binding, comparable within an allelic series)","11.6 upbm affinity estimate (log intensity, higher = more binding, comparable within an allelic series)","8.42 upbm affinity estimate (log intensity, higher = more binding, comparable within an allelic series)","11.1 upbm affinity estimate (log intensity, higher = more binding, comparable within an allelic series)","12.4 upbm affinity estimate (log intensity, higher = more binding, comparable within an allelic series)","11.5 upbm affinity estimate (log intensity, higher = more binding, comparable within an allelic series)","10.9 upbm affinity estimate (log intensity, higher = more binding, comparable within an allelic series)","10.2 upbm affinity estimate (log intensity, higher = more binding, comparable within an allelic series)","9.67 upbm affinity estimate (log intensity, higher = more binding, comparable within an allelic series)","7.72 upbm affinity estimate (log intensity, higher = more binding, comparable within an allelic series)","12.2 upbm affinity estimate (log intensity, higher = more binding, comparable within an allelic series)","8.49 upbm affinity estimate (log intensity, higher = more binding, comparable within an allelic series)",
CAATTAGG,"12.5 upbm affinity estimate (log intensity, higher = more binding, comparable within an allelic series)","12.1 upbm affinity estimate (log intensity, higher = more binding, comparable within an allelic series)","12.7 upbm affinity estimate (log intensity, higher = more binding, comparable within an allelic series)","9.72 upbm affinity estimate (log intensity, higher = more binding, comparable within an allelic series)","9.39 upbm affinity estimate (log intensity, higher = more binding, comparable within an allelic series)","11.2 upbm affinity estimate (log intensity, higher = more binding, comparable within an allelic series)","7.73 upbm affinity estimate (log intensity, higher = more binding, comparable within an allelic series)","12.8 upbm affinity estimate (log intensity, higher = more binding, comparable within an allelic series)","11.5 upbm affinity estimate (log intensity, higher = more binding, comparable within an allelic series)","8.27 upbm affinity estimate (log intensity, higher = more binding, comparable within an allelic series)","10.9 upbm affinity estimate (log intensity, higher = more binding, comparable within an allelic series)","12.2 upbm affinity estimate (log intensity, higher = more binding, comparable within an allelic series)","11.3 upbm affinity estimate (log intensity, higher = more binding, comparable within an allelic series)","11.5 upbm affinity estimate (log intensity, higher = more binding, comparable within an allelic series)","10.4 upbm affinity estimate (log intensity, higher = more binding, comparable within an allelic series)","9.81 upbm affinity estimate (log intensity, higher = more binding, comparable within an allelic series)","7.6 upbm affinity estimate (log intensity, higher = more binding, comparable within an allelic series)","12.1 upbm affinity estimate (log intensity, higher = more binding, comparable within an allelic series)","8.37 upbm affinity estimate (log intensity, higher = more binding, comparable within an allelic series)","12.7 upbm affinity estimate (log intensity, higher = more binding, comparable within an allelic series)"
CAAATTAA,"11.5 upbm affinity estimate (log intensity, higher = more binding, comparable within an allelic series)","11.7 upbm affinity estimate (log intensity, higher = more binding, comparable within an allelic series)","11.5 upbm affinity estimate (log intensity, higher = more binding, comparable within an allelic series)","9.3 upbm affinity estimate (log intensity, higher = more binding, comparable within an allelic series)","8.49 upbm affinity estimate (log intensity, higher = more binding, comparable within an allelic series)","10.1 upbm affinity estimate (log intensity, higher = more binding, comparable within an allelic series)","7.67 upbm affinity estimate (log intensity, higher = more binding, comparable within an allelic series)","12.9 upbm affinity estimate (log intensity, higher = more binding, comparable within an allelic series)","11.6 upbm affinity estimate (log intensity, higher = more binding, comparable within an allelic series)","8.38 upbm affinity estimate (log intensity, higher = more binding, comparable within an allelic series)","11.1 upbm affinity estimate (log intensity, higher = more binding, comparable within an allelic series)","12.4 upbm affinity estimate (log intensity, higher = more binding, comparable within an allelic series)","11 upbm affinity estimate (log intensity, higher = more binding, comparable within an allelic series)","10.7 upbm affinity estimate (log intensity, higher = more binding, comparable within an allelic series)","10.4 upbm affinity estimate (log intensity, higher = more binding, comparable within an allelic series)","9.81 upbm affinity estimate (log intensity, higher = more binding, comparable within an allelic series)","7.49 upbm affinity estimate (log intensity, higher = more binding, comparable within an allelic series)","12.1 upbm affinity estimate (log intensity, higher = more binding, comparable within an allelic series)","8.48 upbm affinity estimate (log intensity, higher = more binding, comparable within an allelic series)",
GACAATTA,"11.7 upbm affinity estimate (log intensity, higher = more binding, comparable within an allelic series)","11.6 upbm affinity estimate (log intensity, higher = more binding, comparable within an allelic series)","12 upbm affinity estimate (log intensity, higher = more binding, comparable within an allelic series)","9.21 upbm affinity estimate (log intensity, higher = more binding, comparable within an allelic series)","8.59 upbm affinity estimate (log intensity, higher = more binding, comparable within an allelic series)","10.4 upbm affinity estimate (log intensity, higher = more binding, comparable within an allelic series)","7.41 upbm affinity estimate (log intensity, higher = more binding, comparable within an allelic series)",,,,,,,"10.8 upbm affinity estimate (log intensity, higher = more binding, comparable within an allelic series)",,,,,,"12.7 upbm affinity estimate (log intensity, higher = more binding, comparable within an allelic series)"
